Screens deposited in PubChem by Johns Hopkins Ion Channel Center.
Most compounds without a hit are left out; they make up all but 1.6% or so of the library.
KCNQ2 block – rat KCNQ2 potassium channel inhibitors, primary screen, cell-based, CHO-K1, FluxOR thallium flux, B-score; 20 min; stronger effect = lower value; hit rate 1.1% among 310,000; B-score at 10 µM; Potassium voltage-gated channel subfamily KQT member 2 (Rattus norvegicus), O88943;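 active means fluorescence ratio B-score at most minus 3 library SDs, with starting brightness B-score within 2 library SDs, cut at about -5.5 in these data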
KCNQ2 pot – potentiators of rat KCNQ2 potassium channel; hit rate 0.54% among 310,000; Potassium voltage-gated channel subfamily KQT member 2 (Rattus norvegicus), O88943; AID 2239, 2010; CHO-K1 KCNQ2, FluxOR thallium flux fluorescence; stronger effect = higher value; B-score at 10 µM;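 active means fluorescence ratio B-score at least 3 SD of library B-scores, with initial fluorescence B-score within 3 of them, cut at about 5.3 in these data; same plate scores as AID 2156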;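 further: B-score of peak minus minimum over baseline fluorescence ratio after K+ and Tl+ stimulus; positive B-score means potentiation of KCNQ2 with more thallium influx and brighter signal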
An asterisk follows results filed as active; i = inactive; . = no result given.

SMILES	KCNQ2 block	KCNQ2 pot
COc1ccccc1C(=O)N/C(=C\c1cn(S(=O)(=O)N(C)C)c2ccccc12)C(=O)N1CCOCC1	i	1.2
COCC1CCN(C(=O)c2cc(COc3ccc4c(c3)CCCC4)on2)C1 (configuration not stated)	i	0.7
CC(=O)OCc1c(C)cc(C)c(/C=C(/C#N)C(N)=O)c1C	i	1.8
CCOC(=O)c1c(NC(=O)Cc2cccs2)sc2c1CCCC2	i	.
NS(=O)(=O)c1ccc(CCNCc2cc(Cl)ccc2OCc2ccccc2)cc1	i	1.7
C(#Cc1ccccc1)CN1CCCCC1	i	6.3*
CCn1cc(C(=O)N2CCN(c3ccccc3F)CC2)c(=O)c2ccc(C)nc21	i	0.07
CC1Cc2ccccc2N1C(=S)NC(=O)c1ccc(Cl)cc1Cl (configuration not stated)	i	21*
CCOC(=O)C1(Cc2cccc(F)c2)CCN(C(=O)COC)CC1	i	1.4
O=C(NC1CCN(Cc2ccccc2)CC1)c1cn(-c2ccccc2)nc1-c1cccnc1	i	0.71
COc1ccc(NC(=O)CN2C(=O)NC3(CCCC3)C2=O)c(OC)c1	i	.
O=C(NCCc1ccccc1)c1nc(-c2cccs2)no1	i	.
NS(=O)(=O)c1ccc(-c2cccc(/C=C3\SC(=O)NC3=O)c2)cc1	i	0.29
O=C(COc1ccccc1Br)NCc1ccco1	i	0.03
O=C(CNCc1ccccc1)Nc1ccccc1-c1ccccc1	i	.
CC(=O)Nc1ccc(S(=O)(=O)Nc2ccccc2N2CCOCC2)cc1Cl	i	.
C=CCOc1ccc(C(=O)n2cc(C(=O)OC)c3ccccc32)cc1	-6.2*	-6.2
Cc1nn(C(=O)CNC(=O)c2ccccc2)c(C)c1C	i	8.9*
O=C(OCC(=O)N1CCOCC1)c1ccc(Br)cc1	i	0.39
CN(C(=O)CC(NC(=O)c1ccccc1Cl)c1ccccc1)c1ccccc1 (configuration not stated)	-5.7*	-5.7
CO/N=C(\Cn1ncc(N2CCCC2)c(Br)c1=O)c1ccc(Cl)cc1	i	.
CN1/C(=C\C=O)C(C)(C)c2ccccc21	i	1.5
O=C(NCCCc1nc2ccccc2[nH]1)c1ccc(F)cc1	i	7.3*
COc1cc(CN(C(=O)c2ccco2)C2CCS(=O)(=O)C2)cc(OC)c1OC (configuration not stated)	i	.
O=C(O)c1ccc(N2CCS(=O)(=O)CC2)cc1	i	0.33
SMILES	KCNQ2 block	KCNQ2 pot
CCCCNc1c(-c2ccc(SC3CCCCC3)cc2)nc2ccccn12	i	.
CCOC(=O)N1CCN(CCC(=O)c2ccc(Cl)cc2)CC1	-6.7*	-6.7
CC(C)CC(=O)Nc1ccc2c3c(cccc13)CC2	i	26*
CC1(c2ccccc2)CC(C)(C)N2C(=O)Cc3cccc1c32 (configuration not stated)	-7.7*	-7.7
COc1ccc(C)cc1Nc1n[n+](-c2ccccc2)c(-c2c(Cl)cccc2Cl)s1	-6.5*	-6.5
C=CCc1ccc(OCCCNC2CCCC2)c(OC)c1	i	.
CC1CCN(c2nnc(-c3ccccc3)c3ccccc23)CC1	-5.8*	-5.8
CCOCCCNC(C(=O)Nc1ccc(OC)c(Cl)c1)c1ccccc1 (configuration not stated)	i	.
NS(=O)(=O)c1ccc(NC(=O)COC(=O)CNC(=O)C23CC4CC(CC(C4)C2)C3)cc1	i	0.1
O=C(C1=C[C@H](c2csc3ccccc23)C[C@H](OCc2ccc(CO)cc2)O1)N1CCCCCCC1	-5.6*	-5.6
Cc1ccc(C2OC3=C(C(=O)CC(C)(C)C3)C(N)=C2C#N)o1 (configuration not stated)	i	5.3*
Cc1ccc(C)c(NC(=O)COc2cccc3c2CCN(Cc2ccccc2C)C3=O)c1	i	.
CN(CCOc1ccccc1)CC(=O)Nc1ccc([N+](=O)[O-])cc1Cl	i	.
COc1ccc(S(=O)(=O)NNC(=O)Cc2csc(C)n2)cc1[N+](=O)[O-]	i	0.02
Cc1ccccc1OCc1nnc(SCC(=O)N2CCc3ccccc32)n1C	i	2
CCOc1ccccc1Nc1cc(C)c2cccc(C)c2n1	-5.8*	-5.8
CC(C)c1ccc(S(=O)(=O)N2CCN(C(=O)C3CCCC3)CC2)cc1	i	.
O=C(c1cccc(-c2nnc(-c3ccccc3)o2)c1)N1CCCCC1	i	0.13
COc1ccc(/C=C2/S/C(=N/S(=O)(=O)Cc3ccccc3)NC2=O)cc1OC	i	0.02
COc1ccc(C(C)C)cc1S(=O)(=O)N1CCC(C(=O)N2CCN(C)CC2)CC1	i	.
O=S(=O)(Cc1ccccc1Cl)NCCc1ccccc1	i	.
CC(C)(C)c1cc(/C=N/NC(=O)C[n+]2ccccc2)cc(C(C)(C)C)c1O	i	.
COc1cccc(/C=N/NC(=O)c2nc(-c3ccccc3)cc(-c3ccccc3)n2)c1	-6.9*	-6.9
O=C(CNC(=O)c1ccc(Br)o1)NNC(=O)c1ccccc1O	i	.
CCOc1ccc(CN(C)C(=O)CNC(=O)c2ccccc2)cc1	i	.
SMILES	KCNQ2 block	KCNQ2 pot
O=C(c1oc2ccccc2c1CSCc1ccccc1)N1CCN(c2ncccn2)CC1	-6.2*	-6.2
Cc1cc(C)c2nc(N3CCC(C(=O)NCC4CCCO4)CC3)sc2c1 (configuration not stated)	i	.
CC1CCN(c2ccc(NC(=S)NC(=O)c3ccco3)cc2)CC1	i	3.9
Cc1scc(-c2n[nH]c(=S)n2C(C)c2ccccc2)c1C (configuration not stated)	i	.
CC(C)N(C(=O)CSc1nc2ccccc2n1Cc1ccccc1)C(C)C	i	.
COc1ccc(OCC(=O)Nc2ccc3nc(C)sc3c2)cc1	-9.6*	-9.6
Cc1c(C(=O)N(Cc2nccn2C)C(C)C)oc2c(F)cccc12	i	0.43
CC(Sc1ccc(Cl)cc1)C(=O)Nc1ccc2c(c1)OCO2 (configuration not stated)	i	0.31
O=C(N/N=C/c1cc(Br)cc(Br)c1O)c1ccncc1	i	2.1
Cc1cccc2c1-c1sc(C(=O)N3CCc4ccccc4C3)cc1CO2	-5.6*	-5.6
COc1cccc([C@@H]2Oc3ccc(OC)cc3C(=O)[C@H]2OC(=O)N[C@H](C)C2CCCCC2)c1	-6.8*	-6.8
O=C(N/N=C/c1ccc(-n2ccnc2)cc1)c1cccs1	i	0.61
CCC1(C)Cc2ccccc2-c2nc(-c3ccccc3)oc(=O)c21 (configuration not stated)	-5.5*	-5.5
O=C(Cc1ccc(S(=O)(=O)N2CCOCC2)s1)Oc1ccc(F)cc1	i	.
CC(c1ccccc1C(O)c1ccccc1)N(C)C (configuration not stated)	i	0.59
O=C(O)c1ccc(COc2c(F)c(F)cc(F)c2F)cc1	-9*	-9
CCOC(=O)C1=C(C)NC(C)=C(C(=O)OC)C1c1cccc(Cl)c1Cl (configuration not stated)	-7.5*	-7.5
Cn1nc(C(=O)OCC(=O)Nc2sccc2C(N)=O)c2ccccc2c1=O	i	.
Cc1ccc(S(=O)(=O)Nc2cc3c4c(c2)CCC(=O)N4CCC3)cc1	i	0.03
Cc1cccc(Cn2ccc(NC(=O)c3ccc4c(c3)OCO4)n2)c1	i	.
Cc1nc2sccn2c(=O)c1S(=O)(=O)NCC(C)c1ccccc1 (configuration not stated)	i	.
O=c1c2ccccc2nc(-c2ccccc2)n1/N=C/c1ccc([N+](=O)[O-])cc1	-7.6*	-7.6
